Tests used:
Test in all cases: log2 ratio of Biotin-Ahx-Ub-VS probe labelling (fragment/DMSO); higher = less target engagement (more negative = stronger competition), active = hit call of the paper (q ≤ 0.05, log2 ratio ≤ -1)
Conditions in all cases: compound concentration: 200 uM; treatment time: 3 h
USP16 = USP16 (UniProt Q9Y5T5)
Outline: (§1)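 Global-median-normalised Spectronaut label-free quantities were compared by unpaired t-test, and values are average log2 ratios of fragment over vehicle. Only proteins with ≥2 unique peptides were used. HEK293T lysate (495 µg per sample) was treated in triplicate with fragment at 200 µM or vehicle for 3 h and then with Biotin-Ahx-Ub-VS at 0.5 µM final for 1 h. Labelled DUBs were then NeutrAvidin-enriched, digested with LysC and trypsin, and run by diaPASEF LC-MS/MS.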

USP19 = target: T1, USP19 (UniProt O94966)
T1 sequence (whole entry): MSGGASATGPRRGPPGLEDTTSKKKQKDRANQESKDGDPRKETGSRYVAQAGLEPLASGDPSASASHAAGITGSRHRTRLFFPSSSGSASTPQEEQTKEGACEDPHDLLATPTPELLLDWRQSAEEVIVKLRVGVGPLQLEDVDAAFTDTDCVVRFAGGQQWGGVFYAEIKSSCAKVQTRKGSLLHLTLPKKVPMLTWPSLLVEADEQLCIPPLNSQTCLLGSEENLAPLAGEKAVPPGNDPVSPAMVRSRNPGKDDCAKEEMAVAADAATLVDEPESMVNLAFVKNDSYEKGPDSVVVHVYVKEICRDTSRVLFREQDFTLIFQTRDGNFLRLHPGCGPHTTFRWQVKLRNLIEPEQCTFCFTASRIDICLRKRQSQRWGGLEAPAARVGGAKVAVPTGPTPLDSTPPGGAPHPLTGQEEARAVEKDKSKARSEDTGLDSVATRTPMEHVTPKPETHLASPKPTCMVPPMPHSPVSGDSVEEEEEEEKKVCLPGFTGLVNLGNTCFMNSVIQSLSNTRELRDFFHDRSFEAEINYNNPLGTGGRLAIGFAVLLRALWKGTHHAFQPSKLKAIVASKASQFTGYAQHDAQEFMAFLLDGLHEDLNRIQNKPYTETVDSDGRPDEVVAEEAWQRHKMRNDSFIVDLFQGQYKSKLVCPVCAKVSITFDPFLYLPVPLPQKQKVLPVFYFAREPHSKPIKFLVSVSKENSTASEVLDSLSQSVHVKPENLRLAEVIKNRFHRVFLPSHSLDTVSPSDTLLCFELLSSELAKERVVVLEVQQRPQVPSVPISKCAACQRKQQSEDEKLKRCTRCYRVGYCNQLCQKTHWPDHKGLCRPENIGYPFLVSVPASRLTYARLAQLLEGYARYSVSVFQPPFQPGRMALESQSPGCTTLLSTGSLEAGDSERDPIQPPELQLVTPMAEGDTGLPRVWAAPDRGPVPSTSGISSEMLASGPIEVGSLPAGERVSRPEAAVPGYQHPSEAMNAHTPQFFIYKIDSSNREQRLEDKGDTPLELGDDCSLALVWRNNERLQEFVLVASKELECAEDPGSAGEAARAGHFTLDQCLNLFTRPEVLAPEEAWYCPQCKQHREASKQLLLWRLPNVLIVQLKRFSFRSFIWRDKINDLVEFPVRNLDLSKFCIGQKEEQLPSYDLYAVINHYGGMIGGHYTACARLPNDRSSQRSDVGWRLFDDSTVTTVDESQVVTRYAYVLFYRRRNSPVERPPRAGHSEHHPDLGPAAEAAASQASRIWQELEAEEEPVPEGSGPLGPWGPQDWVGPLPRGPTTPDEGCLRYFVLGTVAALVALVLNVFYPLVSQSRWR
Outline: as §1

USP24 = USP24 (UniProt Q9UPU5)
Outline: as §1

USP25 = target: T2, USP25 (UniProt Q9UHP3)
T2 sequence (whole entry): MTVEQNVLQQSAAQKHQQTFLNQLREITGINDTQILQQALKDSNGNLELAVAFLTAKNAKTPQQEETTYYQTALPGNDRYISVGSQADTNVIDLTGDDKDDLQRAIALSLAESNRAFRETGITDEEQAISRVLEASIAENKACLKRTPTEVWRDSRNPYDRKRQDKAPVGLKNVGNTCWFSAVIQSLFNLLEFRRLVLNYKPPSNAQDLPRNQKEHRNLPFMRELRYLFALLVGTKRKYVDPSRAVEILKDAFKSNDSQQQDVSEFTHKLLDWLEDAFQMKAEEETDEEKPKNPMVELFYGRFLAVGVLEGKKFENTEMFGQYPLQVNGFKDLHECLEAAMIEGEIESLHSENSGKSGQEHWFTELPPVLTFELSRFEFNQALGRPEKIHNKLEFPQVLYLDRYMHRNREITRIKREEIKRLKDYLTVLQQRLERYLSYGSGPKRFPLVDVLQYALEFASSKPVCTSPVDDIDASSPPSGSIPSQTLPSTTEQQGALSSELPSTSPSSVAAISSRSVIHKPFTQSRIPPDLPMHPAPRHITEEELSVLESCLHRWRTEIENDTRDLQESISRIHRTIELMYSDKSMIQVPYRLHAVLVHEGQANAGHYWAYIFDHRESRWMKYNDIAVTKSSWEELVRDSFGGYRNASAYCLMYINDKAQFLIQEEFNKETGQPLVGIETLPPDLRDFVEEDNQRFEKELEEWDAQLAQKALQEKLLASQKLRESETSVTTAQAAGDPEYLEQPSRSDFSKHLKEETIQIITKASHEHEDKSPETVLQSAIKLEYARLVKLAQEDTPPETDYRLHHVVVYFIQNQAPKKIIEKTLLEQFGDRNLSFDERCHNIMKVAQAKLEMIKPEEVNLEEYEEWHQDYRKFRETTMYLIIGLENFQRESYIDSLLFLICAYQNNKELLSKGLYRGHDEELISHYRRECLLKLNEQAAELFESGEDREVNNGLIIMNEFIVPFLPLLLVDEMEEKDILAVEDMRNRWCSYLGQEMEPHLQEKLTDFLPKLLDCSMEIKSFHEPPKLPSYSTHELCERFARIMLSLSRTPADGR
Outline: as §1

USP28 = target: T3, USP28 (UniProt Q96RU2)
T3 sequence (whole entry): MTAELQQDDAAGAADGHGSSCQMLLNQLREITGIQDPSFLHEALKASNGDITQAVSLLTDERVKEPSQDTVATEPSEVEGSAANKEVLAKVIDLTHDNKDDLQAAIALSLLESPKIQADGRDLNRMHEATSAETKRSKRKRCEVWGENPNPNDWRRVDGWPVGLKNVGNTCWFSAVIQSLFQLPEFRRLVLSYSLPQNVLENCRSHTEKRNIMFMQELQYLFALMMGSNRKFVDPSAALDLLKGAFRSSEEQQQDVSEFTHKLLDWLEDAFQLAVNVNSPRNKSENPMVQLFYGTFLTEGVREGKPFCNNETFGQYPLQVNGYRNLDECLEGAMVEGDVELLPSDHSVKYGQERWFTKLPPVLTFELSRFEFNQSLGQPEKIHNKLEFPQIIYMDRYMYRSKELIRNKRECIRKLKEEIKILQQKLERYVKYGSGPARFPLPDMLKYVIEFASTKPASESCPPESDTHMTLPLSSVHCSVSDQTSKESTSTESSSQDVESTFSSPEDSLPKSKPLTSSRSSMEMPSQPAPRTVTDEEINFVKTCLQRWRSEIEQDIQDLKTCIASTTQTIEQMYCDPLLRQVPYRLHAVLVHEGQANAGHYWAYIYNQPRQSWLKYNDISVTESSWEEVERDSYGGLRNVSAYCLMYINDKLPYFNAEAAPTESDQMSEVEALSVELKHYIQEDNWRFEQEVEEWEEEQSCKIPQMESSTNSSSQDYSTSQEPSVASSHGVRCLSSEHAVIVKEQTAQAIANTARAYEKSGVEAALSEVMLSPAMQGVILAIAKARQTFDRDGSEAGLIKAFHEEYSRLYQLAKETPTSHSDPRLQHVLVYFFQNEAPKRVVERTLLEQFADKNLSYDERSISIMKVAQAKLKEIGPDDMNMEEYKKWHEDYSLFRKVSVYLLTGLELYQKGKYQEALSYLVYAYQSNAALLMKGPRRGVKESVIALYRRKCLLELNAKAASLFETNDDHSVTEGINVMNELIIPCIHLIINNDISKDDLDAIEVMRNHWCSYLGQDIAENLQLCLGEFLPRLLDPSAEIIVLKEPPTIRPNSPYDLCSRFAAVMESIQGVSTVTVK
Outline: as §1

Measured: log2 ratio of Biotin-Ahx-Ub-VS probe labelling

Sequence of USP16 (Q9Y5T5 whole entry, looked up, the tested form may be a part): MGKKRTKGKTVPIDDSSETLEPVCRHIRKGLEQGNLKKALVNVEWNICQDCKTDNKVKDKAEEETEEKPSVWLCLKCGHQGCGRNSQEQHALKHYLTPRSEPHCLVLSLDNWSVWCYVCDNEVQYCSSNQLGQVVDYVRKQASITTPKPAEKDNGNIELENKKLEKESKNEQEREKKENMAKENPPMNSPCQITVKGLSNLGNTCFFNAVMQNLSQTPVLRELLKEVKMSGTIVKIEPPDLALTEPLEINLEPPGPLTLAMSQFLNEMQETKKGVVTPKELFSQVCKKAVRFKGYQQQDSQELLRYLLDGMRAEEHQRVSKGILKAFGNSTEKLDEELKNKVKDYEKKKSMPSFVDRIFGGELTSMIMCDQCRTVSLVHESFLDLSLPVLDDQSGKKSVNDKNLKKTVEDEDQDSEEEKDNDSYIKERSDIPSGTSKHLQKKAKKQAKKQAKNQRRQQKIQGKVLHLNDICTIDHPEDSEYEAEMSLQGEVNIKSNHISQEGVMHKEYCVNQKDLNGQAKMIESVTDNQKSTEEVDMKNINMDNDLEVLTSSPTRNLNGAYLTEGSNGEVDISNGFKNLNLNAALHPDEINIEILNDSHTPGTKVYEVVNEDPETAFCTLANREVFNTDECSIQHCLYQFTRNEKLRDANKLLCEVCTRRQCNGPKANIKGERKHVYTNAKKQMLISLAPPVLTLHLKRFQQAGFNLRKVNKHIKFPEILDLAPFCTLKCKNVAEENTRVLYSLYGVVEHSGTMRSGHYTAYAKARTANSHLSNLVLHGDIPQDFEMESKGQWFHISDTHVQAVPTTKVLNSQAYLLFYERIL
Sequence of USP24 (Q9UPU5 whole entry): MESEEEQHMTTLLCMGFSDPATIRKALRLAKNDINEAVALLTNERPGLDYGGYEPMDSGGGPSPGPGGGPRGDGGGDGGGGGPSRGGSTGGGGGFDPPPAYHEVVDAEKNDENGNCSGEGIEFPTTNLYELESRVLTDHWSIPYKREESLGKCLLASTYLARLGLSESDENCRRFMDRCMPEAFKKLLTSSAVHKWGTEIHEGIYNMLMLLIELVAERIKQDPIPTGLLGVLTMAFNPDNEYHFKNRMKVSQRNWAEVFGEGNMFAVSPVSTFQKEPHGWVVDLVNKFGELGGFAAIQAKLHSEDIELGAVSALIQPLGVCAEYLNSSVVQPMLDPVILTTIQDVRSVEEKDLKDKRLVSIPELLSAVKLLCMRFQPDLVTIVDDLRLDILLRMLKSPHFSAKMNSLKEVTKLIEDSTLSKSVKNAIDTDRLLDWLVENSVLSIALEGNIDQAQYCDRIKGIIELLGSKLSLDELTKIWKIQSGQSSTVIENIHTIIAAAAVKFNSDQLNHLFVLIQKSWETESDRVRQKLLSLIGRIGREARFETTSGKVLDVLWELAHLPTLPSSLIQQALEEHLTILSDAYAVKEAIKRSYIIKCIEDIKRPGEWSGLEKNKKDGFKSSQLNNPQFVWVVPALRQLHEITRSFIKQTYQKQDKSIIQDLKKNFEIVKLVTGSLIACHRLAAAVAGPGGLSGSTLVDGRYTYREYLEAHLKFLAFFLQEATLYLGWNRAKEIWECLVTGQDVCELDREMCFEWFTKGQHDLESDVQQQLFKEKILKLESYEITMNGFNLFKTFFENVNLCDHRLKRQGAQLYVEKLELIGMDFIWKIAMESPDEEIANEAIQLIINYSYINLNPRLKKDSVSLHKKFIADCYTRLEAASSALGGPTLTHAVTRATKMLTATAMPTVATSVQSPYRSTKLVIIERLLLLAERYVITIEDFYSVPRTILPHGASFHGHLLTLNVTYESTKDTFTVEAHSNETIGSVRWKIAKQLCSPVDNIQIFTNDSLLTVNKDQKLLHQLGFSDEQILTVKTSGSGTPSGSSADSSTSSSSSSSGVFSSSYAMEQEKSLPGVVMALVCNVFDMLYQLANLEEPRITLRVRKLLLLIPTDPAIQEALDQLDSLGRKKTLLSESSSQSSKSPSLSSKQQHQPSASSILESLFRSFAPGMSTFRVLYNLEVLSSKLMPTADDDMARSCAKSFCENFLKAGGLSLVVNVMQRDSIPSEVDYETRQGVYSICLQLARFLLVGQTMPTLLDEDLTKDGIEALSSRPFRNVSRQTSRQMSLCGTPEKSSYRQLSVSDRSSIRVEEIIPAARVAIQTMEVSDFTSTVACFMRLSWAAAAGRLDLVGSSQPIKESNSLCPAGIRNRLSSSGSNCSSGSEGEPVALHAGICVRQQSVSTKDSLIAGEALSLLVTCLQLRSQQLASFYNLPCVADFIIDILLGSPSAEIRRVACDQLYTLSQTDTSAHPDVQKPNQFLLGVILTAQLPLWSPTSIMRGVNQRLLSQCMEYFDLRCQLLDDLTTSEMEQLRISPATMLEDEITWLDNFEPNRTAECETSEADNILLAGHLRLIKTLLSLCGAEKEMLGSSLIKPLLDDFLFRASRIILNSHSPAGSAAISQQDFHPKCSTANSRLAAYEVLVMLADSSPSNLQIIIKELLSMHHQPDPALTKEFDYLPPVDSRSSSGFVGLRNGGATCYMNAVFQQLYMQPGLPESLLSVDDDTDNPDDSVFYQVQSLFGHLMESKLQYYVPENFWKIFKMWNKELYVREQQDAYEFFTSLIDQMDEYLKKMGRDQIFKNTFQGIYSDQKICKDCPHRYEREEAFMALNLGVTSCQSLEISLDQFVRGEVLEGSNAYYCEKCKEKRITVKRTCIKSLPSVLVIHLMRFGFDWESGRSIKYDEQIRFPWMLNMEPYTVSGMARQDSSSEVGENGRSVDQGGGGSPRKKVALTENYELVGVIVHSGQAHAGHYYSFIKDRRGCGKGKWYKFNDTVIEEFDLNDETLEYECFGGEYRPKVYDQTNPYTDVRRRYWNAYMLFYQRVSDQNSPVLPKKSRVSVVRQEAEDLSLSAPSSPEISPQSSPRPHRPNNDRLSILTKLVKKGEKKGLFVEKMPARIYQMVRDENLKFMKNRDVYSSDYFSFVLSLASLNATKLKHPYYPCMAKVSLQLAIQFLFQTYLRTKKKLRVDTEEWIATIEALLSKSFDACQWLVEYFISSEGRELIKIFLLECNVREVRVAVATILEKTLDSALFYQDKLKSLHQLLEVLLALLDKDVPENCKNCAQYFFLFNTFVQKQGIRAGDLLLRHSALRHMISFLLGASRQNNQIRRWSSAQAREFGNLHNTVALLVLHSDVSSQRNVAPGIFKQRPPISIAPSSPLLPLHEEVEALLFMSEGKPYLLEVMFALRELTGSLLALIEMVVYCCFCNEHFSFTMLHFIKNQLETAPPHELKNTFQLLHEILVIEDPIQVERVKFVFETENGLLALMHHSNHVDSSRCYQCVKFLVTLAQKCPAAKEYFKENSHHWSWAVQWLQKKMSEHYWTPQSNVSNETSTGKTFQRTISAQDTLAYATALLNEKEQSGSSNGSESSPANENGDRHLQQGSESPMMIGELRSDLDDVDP

Cc1noc(N2CCN(C(=O)CCl)CC2)n1.Cl
inactive: USP16 0.132 | USP19 -0.238 | USP24 -0.00876 | USP25 -0.13 | USP28 -0.444
